Compound activity deposited in PubChem BioAssay by several laboratories.
NRP1-CendR mod – alters CendR peptide binding to human NRP-1; O14786; inhibition, % at 25 µM; FAM-RPARPAR peptide binding to NRP-1, fluorescence polarization; actives 0.85% (n = 360,000);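 active = inhibition or corrected inhibition above about 18%, plus a signal ratio from 0.5 to 1.5, limit read from the data, passing the limit was not always enough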
MEKK2mut PB1 HTS – signal of MEK5 binding to mutant human MEKK2 PB1 domain; bead flow cytometry, Alexa488-MEK5 binding to MEKK2 mutant; percent response, % at 10 µM; actives 0.35% (n = 290,000); AID 1530; in the data active = percent response above about 24%, passing the limit was not always enough
MEKK3 PB1 HTS – modulators (inhibitors or enhancers) of MEK5 binding to human MEKK3 PB1 domain | Q99759 | bead-based flow cytometry, Alexa488-MEK5 binding to MEKK3; actives lie on both sides; 0 = blocked by unlabeled MEK5, 100 = vehicle | binding response (% of control), % at 10 µM | actives 1.4% (n = 290,000);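 active = binding response more than 3 SD above or below the average of its plate-row segment, actives on both sides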;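 note: Alexa488 bead fluorescence after subtracting the streptavidin-only scavenger bead signal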
SKN-1 inh – C. elegans SKN-1 inhibition. C. elegans VP596 Pgst-4::GFP/RFP ratio, acrylamide-induced, 24 h. inhibition, % at 21.8 µM. actives 0.49% (n = 360,000). AID 624304;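 active = interference check ratio from 0.5 to 1.5 plus GFP to RFP signal ratio inhibition reaching or exceeding a fixed threshold, cut at about 30% in these data, passing the limit was not always enough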
MEKK2 WT-MEK5 – raises or lowers MEK5 binding to wildtype human MEKK2 PB1 domain. Q9Y2U5. bead flow cytometry, Alexa488-MEK5 binding to MEKK2 WT; actives lie on both sides. binding response (% of control), % at 10 µM. actives 1.1% (n = 290,000); in the data active = binding response below about 67% or above about 130%
MEKK2wt confirm – raises or lowers MEK5 binding to wildtype human MEKK2, retest. shares compounds with MEKK3 PB1 HTS. bead flow cytometry, Alexa488-MEK5 binding to MEKK2 WT; actives lie on both sides. binding response (% of control), % at 10 µM. actives 2.4% (n = 5,900). AID 1892; in the data active = binding response below about 16% or above about 210%; inactive = in between
MEKK2mut confirm – signal of MEK5 binding to mutant human MEKK2, retest; shares compounds with MEKK3 PB1 HTS; bead flow cytometry, Alexa488-MEK5 binding to MEKK2 mutant; percent response, % at 10 µM; actives 2% (n = 5,900); AID 1893; in the data active = percent response mostly above about 71%, no sharp cut-off; inactive = mostly below about 38%;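 note: higher means compound restores mutant binding toward wildtype level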
MEKK3 confirm – confirmation of inhibitors of MEK5 binding to human MEKK3; actives 1.8% (n = 5,900); shares compounds with MEKK3 PB1 HTS; bead flow cytometry, Alexa488-MEK5 binding to MEKK3; stronger effect = lower value; AID 1894; binding response (% of control), % at 10 µM;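 active = binding response below 72% of control, or above a set upper limit, though filed actives all read lower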
Numbers stand for hits; . = inactive; / = no result shown; [ ] = remark or other dose. This is a sample that favours compounds with a hit; in the whole collection about 3.2% have one here.

SMILES | NRP1-CendR mod | MEKK2mut PB1 HTS | MEKK3 PB1 HTS | SKN-1 inh | MEKK2 WT-MEK5 | MEKK2wt confirm | MEKK2mut confirm | MEKK3 confirm
CC(C)C[C@H]1CN(CCCC[C@H]2CNC(=O)C(=O)N2CC2CCCCC2)C(=O)C(=O)N1Cc1ccccc1 | . | / | / | . | / | / | / | /
O=C(CSc1nnc(NC(=O)c2cccc(Cl)c2)s1)NCC1CCCO1 (stereo not drawn) | . | . | . | . | . | / | / | /
CCCCCCCCCCOC(=O)Cn1c(COc2ccccc2OC)[n+](C)c2ccccc21 | . | 61 | . | . | 238 | 251 | 141 | .
CCOC(=O)CSc1ncnc2c1sc1nc(N3CCOCC3)c3c(c12)CCCC3 | . | . | 82.0[inhibitor] | . | . | . | . | .
CCOC(=O)C(NC(=O)c1ccccc1)(OCc1ccc(F)cc1)C(F)(F)F (stereo not drawn) | . | . | 128.0 | . | . | . | . | .
CCS(=O)(=O)N1CCC(C(=O)NCCC2=CCCCC2)CC1 | . | . | 73[inhibitor] | . | . | . | . | .
COc1nc2c(c(-c3cc(Br)cs3)c1C#N)Cc1ccccc1-2 | . | . | 133 | . | . | . | . | .
COc1ccc2[nH]c(=O)c(CN(C(=O)NC3CCCCC3)C3CCCCC3)cc2c1 | . | . | . | . | . | / | / | /
Cc1ccc(C2=NN(S(C)(=O)=O)C(c3cccs3)C2)cc1 (stereo not drawn) | . | . | . | . | . | / | / | /
CC[C@H](C)[C@H]1CNC(=S)N1CC1CCN(CCC(C)C)CC1 | . | / | / | . | / | / | / | /
O=C(c1sc(N2CCOCC2)nc1-c1ccccc1)N1CCCCC1 | . | . | 131 | . | . | . | . | .
CCS(=O)(=O)Nc1cccc(C2=NN(S(=O)(=O)c3ccccc3)C(c3cccs3)C2)c1 (stereo not drawn) | . | 106.0 | 21.0[inhibitor] | . | / | . | . | .
COc1cccc(CN2CCN(Cc3ccc(O)cc3)CC2CCO)c1 (stereo not drawn) | . | . | 46[inhibitor] | . | . | . | . | .
COC(=O)CCC(=O)OC1(C)C(=O)C=C2C=C(C3CC3)N(c3ccc(CO)cc3)C=C2C1=O (stereo not drawn) | / | . | . | / | . | / | / | /
COC(=O)N/N=C/c1cc(Cl)c(OCc2ccc(F)cc2)c(OC)c1 | . | . | 128.0 | . | . | . | . | .
O=C(/C=C\c1ccccc1OC(=O)c1ccccc1F)c1cc2ccccc2o1 | . | . | 135 | . | . | . | . | .
Cc1cccc(C(=O)Nc2sc3c(c2C(=O)O)CCC3)c1 | . | . | 75[inhibitor] | . | . | . | . | .
O=C(CSc1cccc2cccnc12)N/N=C/c1cccc(O)c1 | . | . | . | . | . | / | / | /
Cc1cc2c(cc1C)-n1nnnc1C(N(Cc1ccccc1)Cc1ccccc1)C(=O)N2 (stereo not drawn) | . | / | / | . | / | / | / | /
CN1CCN(c2ccc(NC(=O)c3cc4ccccc4o3)cc2)CC1 | . | . | . | . | . | / | / | /
O=C(OCCN=C1NS(=O)(=O)c2ccccc21)c1ccccc1 | . | . | 122 | . | . | . | . | .
CC(C)c1ccc(NC(=O)Nc2nnc([C@@H]3C[C@H](O)[C@@H](CO)O3)s2)cc1 | . | / | / | . | / | / | / | /
CCOC(=O)N/N=C/c1cn(CCCOc2ccccc2)c2ccccc12 | . | . | 140.0 | . | . | . | . | .
Cc1nn(C)c(C(=O)Sc2cccc(Cl)c2)c1[N+](=O)[O-] | . | . | 133 | . | . | . | . | .
CSc1ccc(OC2(C)CCN(Cc3ccc(OC(C)C)cc3)C2)cc1 (stereo not drawn) | . | / | / | . | / | / | / | /
SMILES | NRP1-CendR mod | MEKK2mut PB1 HTS | MEKK3 PB1 HTS | SKN-1 inh | MEKK2 WT-MEK5 | MEKK2wt confirm | MEKK2mut confirm | MEKK3 confirm
N#CCC(=O)Nc1ccc(C(=O)OCC(=O)Nc2ccccc2-c2ccccc2)cc1 | . | . | 141 | . | . | . | . | .
O=C(N/N=C/c1ccsc1)c1c[nH]c2ccccc12 | . | . | . | . | . | / | / | /
Cc1ccc(S(=O)(=O)c2cccc(S(=O)(=O)N3CCOCC3)c2)cc1S(=O)(=O)N1CCOCC1 | . | . | 2.0[inhibitor] | . | 2.0[inhibitor] | . | . | .
CCN(CC)S(=O)(=O)c1ccc(NC(=O)Nc2cccc(C(F)(F)F)c2)cc1 | . | . | . | . | 144 | . | . | .
CCCCC1Cc2[nH]c(=S)[nH]c(=O)c2C(c2ccc(F)cc2)O1 (stereo not drawn) | . | / | / | . | / | / | / | /
COCCn1c(=NC(=O)C(C)(C)C)sc2cc([N+](=O)[O-])ccc21 | . | . | 72[inhibitor] | . | . | . | . | .
COc1cccc(C(=O)C2CCCN(C/C=C/c3ccccc3OC)C2)c1 (stereo not drawn) | . | . | . | . | . | / | / | /
Cc1ccc(N(CC(N)=O)C2SC(=O)N(C)C2=O)cc1 (stereo not drawn) | . | . | 126 | . | . | . | . | .
C[C@@H]1CN([C@H](C)CO)C(=O)CCCn2cc(nn2)CO[C@H]1CN(C)C(=O)c1ccc2ccn(C)c2c1 | . | / | / | . | / | / | / | /
COc1ccccc1C(=O)Nc1ccc(Oc2nnc(-c3ccc(C)cc3)c3ccccc23)cc1 | . | . | . | . | . | / | / | /
COc1cc(-n2c(=O)c3ccccc3n(Cc3ccccc3)c2=O)cc(OC)c1OC | . | . | 134 | . | . | . | . | .
Cc1cccc(C(=Cc2ccc([N+](=O)[O-])cc2)C(=O)O)c1 | . | / | / | . | / | / | / | /
Oc1ccc(/C=N/Nc2ccc(Cl)nn2)c(O)c1O | . | . | . | . | . | / | / | /
S=C1SC2(CCCCCC2)NC2=C1CCCCC2 | . | / | / | . | / | / | / | /
c1ccc(-c2nnc(CSc3nnc(-c4cccs4)o3)o2)cc1 | . | . | . | . | . | / | / | /
CCOC(=O)N/N=C/c1cn(CCCOc2ccc(C)cc2)c2ccccc12 | . | . | . | . | . | / | / | /
CCCCCCOc1ccc(/C(C)=N/NC2=NCCN2)cc1 | . | 36 | . | . | 204 | . | . | .
CCNC(=O)C1(C)CCN(C(=O)c2ccc(-c3ccccc3)cc2)C1 (stereo not drawn) | . | / | / | . | / | / | / | /
Cc1nc2c(cc1C(=O)N/N=C/c1ccc([N+](=O)[O-])cc1)c(=O)n(C)c(=O)n2C | . | . | 135 | . | . | . | . | .
